Read-out in assay [1]: Cytochrome P450 2C9 (Homo sapiens) (UniProt P11712)
In words: CLD_CYP2C9_48hr: CellzDirect (CLD) Gene Expression Assay for xenobiotic metabolism (CYP2C9) at 48 hours (AID 2283701; active means hit-call score of the fitted dose curve at least 0.9, where 1 is the maximum; inactive means score below 0.9). An outline of the steps:
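mRNA level measured by quantitative nuclease protection (S1 digestion, chemiluminescent detection) in lysates of human primary hepatocytes exposed 48 h with daily re-dosing. Induction fitted positively versus 0.2% DMSO; morphology-based cytotoxicity flagged yes/no.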

Assay [2] is described as follows: CLD_ACTIN_48hr: CellzDirect (CLD) Gene Expression Assay for Baseline Control (Actin) at 48 hours (AID 2283702). An outline of the steps: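 Background-control actin mRNA read by qNPA chemiluminescence at 48 h. Human hepatocyte cultures from two donors received fresh multi-concentration chemical doses daily for two days; 0.2% DMSO served as vehicle baseline.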
Read-out in assay [3]: xenobiotic metabolism (CYP1A1), CYP1A1 (gene 1543)
The assay is described as follows: CLD_CYP1A1_48hr: CellzDirect (CLD) Gene Expression Assay for xenobiotic metabolism (CYP1A1) at 48 hours (AID 2283705). The gist of the method:
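CYP1A1 transcript measured by quantitative nuclease protection (chemiluminescent) 48 h after two daily treatments of human hepatocyte cultures, versus 0.2% DMSO. Morphology-based cytotoxicity flags accompany data; two donor preparations used.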

Read-out in assay [4]: Glyceraldehyde-3-phosphate dehydrogenase (Homo sapiens) (UniProt P04406)
In words: CLD_GAPDH_48hr: CellzDirect (CLD) Gene Expression Assay for Baseline Control (Glyceraldehyde 3-phosphate dehydrogenase) at 48 hours (AID 2283706).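 Further: active means higher GAPDH mRNA than DMSO vehicle.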 An outline of the steps:
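GAPDH baseline-control readout: qNPA chemiluminescent mRNA quantitation in human liver primary cells 48 h after daily dosing on two consecutive days, vehicle 0.2% DMSO; gain of signal fitted against DMSO, cytotoxicity flagged by phase-contrast morphology.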

Read-out in assay [5]: organic anion transporter (SLCO1B1), SLCO1B1 (gene 10599)
The assay is described as follows: CLD_SLCO1B1_48hr: CellzDirect (CLD) Gene Expression Assay for organic anion transporter (SLCO1B1) at 48 hours (AID 2283707). An outline of the steps:
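SLCO1B1 transcript quantified by qNPA with chemiluminescent readout after 48 h of once-daily chemical exposure. Cultured human primary hepatocytes came from two donors, with 0.2% DMSO vehicle; positive-direction fitting against DMSO, cytotoxicity flagged by morphology.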

Read-out in assay [6]: Broad substrate specificity ATP-binding cassette transporter ABCG2 (Homo sapiens) (UniProt Q9UNQ0)
In words: CLD_ABCG2_48hr: CellzDirect (CLD) Gene Expression Assay for ABC Transporter (ABCG2) at 48 hours (AID 2283704).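 On AC50: potency for induction of ABCG2 mRNA above the DMSO baseline.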 An outline of the steps: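 ABCG2 transcript measured at 48 h by quantitative nuclease protection (chemiluminescent) and fitted for increase relative to 0.2% DMSO. Hepatocyte cultures from separate donors got fresh compound daily over two days; morphology annotated cytotoxicity.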

Read-out in assay [7]: glucuronosyltransferase (UGT1A1), UGT1A1 (gene 54658)
In words: CLD_UGT1A1_48hr: CellzDirect (CLD) Gene Expression Assay for glucuronosyltransferase (UGT1A1) at 48 hours (AID 2283709).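 Further: actives increase expression relative to DMSO so potency refers to induction.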 An outline of the steps:
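Quantitative nuclease protection assay (chemiluminescent) for UGT1A1 mRNA at 48 h in human hepatocyte cultures from two donors, redosed daily with fresh solutions. Induction fitted relative to 0.2% DMSO; phase-contrast morphology annotated cytotoxicity.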

Read-out in assay [8]: xenobiotic metabolism (CYP1A2), CYP1A2 (gene 1544)
The assay is described as follows: CLD_CYP1A2_48hr: CellzDirect (CLD) Gene Expression Assay for xenobiotic metabolism (CYP1A2) at 48 hours (AID 2283703). The gist of the method:
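Cytotoxicity was flagged yes/no from morphology, while CYP1A2 transcript induction was detected by qNPA chemiluminescence after a 48-hour exposure. Human primary hepatocyte cultures from separate donors received fresh dosing solutions daily over two days, with 0.2% DMSO as vehicle and baseline.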

Read-out in assay [9]: alkyl and aryl transferase (GSTA2), GSTA2 (gene 2939)
In words: CLD_GSTA2_48hr: CellzDirect (CLD) Gene Expression Assay for alkyl and aryl transferase (GSTA2) at 48 hours (AID 2283708).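 Further: active means mRNA induction above DMSO vehicle baseline.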 The gist of the method: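 GSTA2 mRNA quantified by qNPA chemiluminescence in human primary hepatocyte lysates after 48 h of daily fresh chemical dosing. Increases fitted against 0.2% DMSO vehicle baseline; cytotoxicity from morphology annotated yes/no.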

Records with an inconclusive call do not appear. Activity calls are given as the source filed them. How the source made its calls, unless noted: active means hit-call score of the fitted dose curve at least 0.9, where 1 is the maximum; inconclusive means response in the unintended direction; inactive means score below 0.9.

Broad substrate specificity ATP-binding cassette transporter ABCG2 (Homo sapiens), sequence (Q9UNQ0 whole entry, looked up): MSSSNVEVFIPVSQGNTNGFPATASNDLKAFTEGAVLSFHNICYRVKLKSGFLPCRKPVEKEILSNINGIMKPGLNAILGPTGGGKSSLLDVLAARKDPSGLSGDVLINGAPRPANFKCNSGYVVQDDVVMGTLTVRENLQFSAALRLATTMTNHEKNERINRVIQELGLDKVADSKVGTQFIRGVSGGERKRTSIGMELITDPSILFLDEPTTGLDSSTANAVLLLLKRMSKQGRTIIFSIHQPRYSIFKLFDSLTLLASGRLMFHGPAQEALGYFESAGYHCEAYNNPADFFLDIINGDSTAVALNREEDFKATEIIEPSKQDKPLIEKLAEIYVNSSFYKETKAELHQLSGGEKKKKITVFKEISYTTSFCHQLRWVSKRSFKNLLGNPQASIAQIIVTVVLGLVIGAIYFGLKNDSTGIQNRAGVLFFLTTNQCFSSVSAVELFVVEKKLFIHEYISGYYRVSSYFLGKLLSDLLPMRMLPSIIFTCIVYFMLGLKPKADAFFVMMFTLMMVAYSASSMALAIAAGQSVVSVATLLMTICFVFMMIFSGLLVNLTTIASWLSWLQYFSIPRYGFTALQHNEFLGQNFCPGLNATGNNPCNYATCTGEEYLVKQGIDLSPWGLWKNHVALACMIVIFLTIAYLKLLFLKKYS
Glyceraldehyde-3-phosphate dehydrogenase (Homo sapiens), sequence (P04406 whole entry, looked up): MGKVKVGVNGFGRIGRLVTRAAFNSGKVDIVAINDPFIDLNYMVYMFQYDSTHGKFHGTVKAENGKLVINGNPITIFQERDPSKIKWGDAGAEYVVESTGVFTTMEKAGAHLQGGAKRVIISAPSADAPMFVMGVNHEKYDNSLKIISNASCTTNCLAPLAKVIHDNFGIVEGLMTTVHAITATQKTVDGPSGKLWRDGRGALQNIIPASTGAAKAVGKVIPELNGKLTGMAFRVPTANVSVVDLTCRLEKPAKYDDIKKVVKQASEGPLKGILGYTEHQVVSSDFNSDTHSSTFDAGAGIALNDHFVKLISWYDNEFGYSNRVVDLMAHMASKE

With `CC(=NC#N)N(C)Cc1ccc(Cl)nc1`, the outcome in [1], in assay [2], in [3], in assay [4] and in [5] was inactive.
For the compound `COc1ccc(C(=CC(=O)N2CCOCC2)c2ccc(Cl)cc2)cc1OC`, the call in [1] and in [2] was inactive. For the same compound, the AC50 in assay [6] was 32 µM (active); in [3], 4.77 µM (active).
In the case of `CCCSP(=O)(OCC)Oc1ccc(Br)cc1Cl` (stereo not given), the call in [1], in assay [6], in assay [3] and in [5] was inactive. The AC50 in assay [7] was 20 µM (active).
Take `CCCCOC(=O)[C@@H](C)Oc1ccc(Oc2ccc(C#N)cc2F)cc1`: the outcome in assay [1], in assay [2], in assay [6], in assay [3] and in [7] was inactive.
With `C#CC(C)(C)NC(=O)c1cc(Cl)cc(Cl)c1`, the call in assay [1] and in [3] was inactive. Besides, in assay [8], the AC50 is 0.348 µM (active).
Turning to `CON=C(C(=O)OC)c1ccccc1CON=C(C)c1cccc(C(F)(F)F)c1`, the call in assay [1], in [2], in assay [6] and in assay [9] was inactive. The AC50 in [3] is 20 µM (active).
Regarding `C#CCC1=C(C)C(OC(=O)C2C(C=C(C)C)C2(C)C)CC1=O` (stereo not given), the compound was classed as inactive in [1], in assay [6], in assay [5] and in [9]. The figures for the AC50 in assay [8], in assay [3] and in assay [7] were 20 µM (active), 33 µM (active) and 3.87 µM (active), respectively.
`CCOP(=S)(OCC)SCCSCC`: the compound was classed as inactive in [1]. Besides, the AC50 in [3] was 20 µM (active).
In the case of `CC(COc1ccc(Oc2ccccc2)cc1)Oc1ccccn1` (stereo not given), the result in assay [1], in [6], in [3] and in assay [5] was inactive.
Consider `CCOP(=O)(OCC)Oc1cc(C)nc(C(C)C)n1`, for which the call in assay [1], in [6], in assay [3], in assay [4] and in [5] was inactive.
`CN(C)C(=O)Nc1cccc(C(F)(F)F)c1`: the compound was classed as inactive in assay [1], in [6], in [4], in assay [5] and in assay [7]. Moreover, the AC50 was 1.96 µM (active) in [8] and 7.21 µM (active) in [3].
Regarding `CCCSP(=O)(OCC)SCCC`, the compound was called inactive in assay [1], in assay [8], in assay [6], in [4] and in [5].
As to `CCCCSP(=O)(SCCCC)SCCCC`, the call in [1] and in assay [5] was inactive. For the same compound, the results for the half-maximal activity concentration (AC50) in [8], in assay [6] and in assay [3] were 3.04 µM (active), 33.5 µM (active) and 4.08 µM (active), respectively.
For the compound `CC(C)N(C(=O)SCC(Cl)=C(Cl)Cl)C(C)C`, the outcome in assay [1], in assay [2], in [3] and in assay [4] was inactive.
For the compound `CCOC(=O)COc1cc(-c2nn(C)c(OC(F)F)c2Cl)c(F)cc1Cl`, the compound was classed as inactive in assay [1].
For the compound `CCc1cccc(C)c1N(C(=O)CCl)C(C)COC` (stereo not given), the result in assay [1], in [6], in [4] and in assay [7] was inactive. For the same compound, the AC50 in assay [3] is 20 µM (active).
Consider `CSc1nc(NC(C)C)nc(NC(C)C)n1`, for which the outcome in assay [1] was inactive. In assay [3], the half-maximal activity concentration (AC50) is 20 µM (active).
In the case of `CNC(=O)ON=C(SC)C(=O)N(C)C`, the outcome in assay [1], in [2], in [6], in assay [3] and in assay [4] was inactive.
On to `COP(=O)(NC(C)=O)SC` (stereo not given), for which the result in assay [1], in assay [8], in assay [6], in [3], in [4] and in assay [5] was inactive. The outcome in assay [7] was inactive.
With `CN1COCN(Cc2cnc(Cl)s2)C1=N[N+](=O)[O-]`, the outcome in assay [1], in assay [2], in assay [6], in [3], in assay [4] and in assay [5] was inactive. Moreover, in assay [9], the call was inactive.
With `CC(C)=CC1C(C(=O)OCN2C(=O)C3=C(CCCC3)C2=O)C1(C)C` (stereo not given), the compound was classed as inactive in assay [1], in assay [2], in assay [6], in [3], in [4] and in assay [9].
In the case of `O=c1ccc(=O)[nH][nH]1`, the compound was classed as inactive in [1], in assay [2], in assay [6], in assay [4] and in assay [5].
On to `Cc1cc(C2CC2)nc(Nc2ccccc2)n1`, for which the compound was called inactive in assay [1] and in [3].
On to `CCOP(=O)(SC(C)CC)N1CCSC1=O` (stereo not given), for which the compound was called inactive in assay [1], in assay [6], in [5] and in assay [7].
Turning to `CCOP(=S)(OCC)Oc1ccc2c(C)c(Cl)c(=O)oc2c1`, the compound was classed as inactive in assay [1] and in assay [6]. Moreover, the figures for the half-maximal activity concentration (AC50) in [8] and in assay [3] were 0.414 µM (active) and 1.89 µM (active), respectively.
Consider `CCc1cccc(CC)c1N(COC)C(=O)CCl`, for which the outcome in [1], in assay [2], in assay [6] and in [5] was inactive. The AC50 in [3] was 1.89 µM (active).
For the compound `COc1cccc(C(=O)NN(C(=O)c2cc(C)cc(C)c2)C(C)(C)C)c1C`, the result in assay [1] and in assay [5] was inactive. The AC50 in [3] was 10.1 µM (active).
For `Cc1ccn2nc(S(=O)(=O)Nc3c(F)cccc3F)nc2n1`, the compound was classed as inactive in [1], in assay [6], in assay [5] and in assay [7].
As for `CSc1nnc(C(C)(C)C)c(=O)n1N`, the compound was classed as inactive in [1], in [4] and in assay [7]. In addition, the concentration at half-maximal activity (AC50) in assay [8] was 2.97 µM (active).
For `CC(C)[C@H](C(=O)O[C@H](C#N)c1cccc(Oc2ccccc2)c1)c1ccc(Cl)cc1`, the compound was classed as inactive in assay [1]. Also, the AC50 in [3] is 20 µM (active).
For the compound `COc1cc(OC)nc(Sc2cccc(Cl)c2C(=O)O)n1`, the compound was called inactive in [1], in [2], in assay [8], in [6], in assay [4] and in assay [5]. In addition, in [7], the compound was classed as inactive.
Turning to `CNc1cnn(-c2cccc(C(F)(F)F)c2)c(=O)c1Cl`, the outcome in assay [1] and in assay [7] was inactive. Besides, in assay [3], the half-maximal activity concentration (AC50) was 5.37 µM (active).
On to `CCOP(=S)(OCC)OC(Cl)C(Cl)(Cl)Cl` (stereo not given), for which the compound was called inactive in [1], in assay [6] and in assay [3]. Further, in assay [7], the concentration at half-maximal activity (AC50) was 4.19 µM (active).
In the case of `CCOP(=S)(Oc1cnc(C(C)(C)C)nc1)OC(C)C` (stereo not given), the call in [1] and in assay [6] was inactive. Besides, the AC50 in assay [3] is 3.91 µM (active); in assay [7], 0.439 µM (active).

Values taken from PubChem BioAssay (EPA / NIEHS).
